The record followed here is ChEMBL document CHEMBL3988442, “University of Dundee, Small-Polar-MMV Screening Library” (2021).

Molecules are shown by their SMILES. Among all 48,000 compounds or so, about 13,000 (27%) showed an effect of 50% or more. This is one part of the list.

For the assay, the system named is Wolbachia pipientis. Nature of the assay: Anti-Wolbachia Cell-Based Screen. In kind it is functional. On the set-up: scale not given: in the data most compounds retested in dose-response had high values. The following applies: 5 µM.
Regarding `CCN(Cc1ccccc1C)S(C)(=O)=O`, the “Percent Effect” value came out at -4.247%. In the case of `CC(NC(=O)c1cccs1)C(=O)NS(=O)(=O)Cc1ccc(C#N)cc1` (stereo unspecified) it was 0.007489%.

For `CC(NC(=O)NC1CCN(Cc2ccccn2)CC1)c1nncn1C` (stereo unspecified), the “Percent Effect” value is on record as 0.2394%. For `CCOC(=O)N1[C@@H](c2ccco2)[C@@H](C(=O)O)C[C@]12CCCCNC2=O` the value was 122.2%; for `Cc1ccc(N2CC3(CCN(Cc4nccn4C)C3)CC2=O)s1.O=C(O)C(F)(F)F` (stereo unspecified), 20.39%; for `CO[C@H]1CN(C(=O)c2cccc(C)n2)CC[C@@]12CCCO2`, 114.9%. Consider `O=C(NCc1ccco1)[C@H]1C[C@@H]2CCN(c3ncccn3)C[C@H]2O1.O=C(O)C(F)(F)F`, for which the “Percent Effect” value is reported as 105.1%. For `CCN1CC(NC(=O)Nc2nc(C)n(C(C)C)n2)CC1=O` (stereo unspecified) the value was -13.6%. As for `Cc1nccn1-c1ccc(NC(=O)C2CCCN2Cc2c[nH]cn2)cc1` (stereo unspecified), the “Percent Effect” value worked out at 1.287%. Consider `O=C(O)C(F)(F)F.O=C(O)C(F)(F)F.c1csc(CN2CCC3(CCCN3CC3CC3)CC2)n1`, for which the “Percent Effect” value is given as 0.06996%. On to `N#Cc1cnn(-c2ccc(C(=O)N(C3CCCCC3)C3CC3)cc2)c1N`, for which the “Percent Effect” value stood at 50.38%. `Cc1ncsc1CN1CC[C@H]2OCC[C@@]2(C(=O)N2CCCO2)C1`: the “Percent Effect” value was -1.32%. Take `CC(C)C[C@H](Nc1nc(C2CCCC2)nc2c1cnn2C)C(N)=O`: the “Percent Effect” value is given as 1.529%.

Consider `CCOCCCNC(=O)Nc1ccc(F)c(C(N)=O)c1`, for which the “Percent Effect” value stood at 144.9%. In the case of `CC(C)CCN(C)Cn1ncc2cn(-c3ccccc3)nc2c1=O` it was 5.11%. On to `O=C(O)C(F)(F)F.O=C(O)C(F)(F)F.O=C(O)c1cc2c(nc1-c1ccoc1)CCN(CC1CCOC1)CC2` (stereo unspecified), for which the “Percent Effect” value is listed as 7.736%.

`CC(c1ccco1)N(C(=O)COc1ccc(C#N)cc1)C1CC1` (stereo unspecified): the “Percent Effect” value was 1.408%. For the molecule `CNc1oc(-c2cc(S(=O)(=O)N3CCCCCC3)c(C)o2)nc1C#N`, the “Percent Effect” value is on record as 9.909%. Turning to `COCC(=O)N1CCC(Nc2ccnc3ccc(Cl)cc23)CC1`, the “Percent Effect” value is on record as -6.533%. In the case of `O=C(C1CCOCC1)N1CC[C@H](O)[C@@H]1Cc1cccnc1` it was 108.8%.

As to `COc1ccc(Br)cc1SCCCS(C)(=O)=O`, the “Percent Effect” value worked out at 100.1%. On to `CCN1CCN(C(=O)C(C)SC)CC1` (stereo unspecified), for which the “Percent Effect” value is -3.808%. Take `NC(=O)C1(c2cnccn2)CCCN1Cc1ccncc1` (stereo unspecified): the “Percent Effect” value was determined as 100.7%. Consider `Cc1nc(C)n(CC2CCCCN2CCCN2CCCC2=O)n1` (stereo unspecified), for which the “Percent Effect” value worked out at -1.453%. Regarding `CCC1CN(C(=O)c2ccccc2N2CCOCC2)CCN1C(C)C` (stereo unspecified), the “Percent Effect” value is recorded as 8.112%.

In the case of `COc1ccc(C2=CCN(C(=O)CN(C)CC(C)C#N)CC2)cc1` (stereo unspecified), the “Percent Effect” value is listed as -3.041%.

On to `O=C(Cn1cc(Cl)cn1)Nc1ccc2c(c1)OCO2`, for which the “Percent Effect” value was 1.967%.

With `CNC(=O)NC(=O)CN1CCN(CC(F)(F)F)CC1(C)C`, the “Percent Effect” value was found to be -1.445%. In the case of `N[C@H]1CN(S(=O)(=O)N2CCCC2)C[C@@H]1c1ccccc1` it was -9.902%; in that of `CC1CCCN(c2nccn3c(=O)[nH]nc23)C1` (stereo unspecified), 119.4%; in that of `COC1CC2(CCN(Cc3nccn3C)CC2)C1.O=C(O)C(F)(F)F`, 5.077%. For `CSCC(C)N(C)C(=O)c1nn(-c2ccc(F)cc2C)cc1O` (stereo unspecified) the value was 188.7%; for `CC(C)c1ncc(CN2CCCC(CO)C2)cn1` (stereo unspecified), -2.469%.

Consider `CCOC(=O)[C@]12CCCN(Cc3cccs3)C[C@H]1CN(CCOC)C2.O=C(O)C(F)(F)F.O=C(O)C(F)(F)F`, for which the “Percent Effect” value is 131.5%. Turning to `CCC1CCCCN1Cc1nc2c(cnn2C)c(=O)[nH]1` (stereo unspecified), the “Percent Effect” value worked out at 107.5%. As to `Cc1ccc(F)cc1C(=O)NCc1ccc(C(=O)O)o1`, the “Percent Effect” value came to 7.122%. In the case of `CC(=O)N1CCN(Cc2ccc3c(c2)OCCO3)CC(O)C1` (stereo unspecified) it was -5.239%; in that of `COCCN1CCC(NC(=O)C/C=C/c2ccc(C(C)C)cc2)CC1`, -16.81%. For `CC(=O)NC1CCN(c2ncnc3c2c(C)nn3C)C1` (stereo unspecified) the value was -10.72%. Turning to `CNc1cncc(C2CCCN2C(=O)c2ccc3oc(C)cc3c2)n1` (stereo unspecified), the “Percent Effect” value was determined as 6.468%.

As to `O=C(C1CCOCC1)N1CCO[C@H]2[C@H](Oc3ccccn3)CC[C@@H]21.O=C(O)C(F)(F)F`, the “Percent Effect” value is reported as -40.04%. As for `c1cncc(NCCNC2CSCCSC2)c1`, the “Percent Effect” value is 16.15%.

As to `CCCN(Cc1nccn1C)C(=O)c1cnn[nH]1`, the “Percent Effect” value is -16.97%. For `CC(C)n1cc(CN2CCCN(C(=O)C3CCOC3)CC2)cn1` (stereo unspecified), the “Percent Effect” value came out at 103.2%. In the case of `CCC(=O)N1CCC(c2nnc(Cn3cncn3)n2C2CC2)CC1` it was -3.377%. In the case of `O=C(NCCCn1cncn1)c1ccc(-c2ccco2)[nH]c1=O` it was 2.326%; in that of `CCN1CCN(C[C@@H]2CN(Cc3cnc(C(C)C)nc3)C[C@@H]2CO)CC1`, -21.09%; in that of `Nc1c(N2CCCC2)ncnc1N1CCOCC1`, 108.5%. For `Cc1ccsc1-c1nccn1CCN1CCCOC1=O` the value was 94.33%; for `CS(=O)(=O)N1CCc2[nH]cnc2C12CCN(C1CCOCC1)CC2`, 0.6109%; for `CN(C)C[C@H]1OC[C@@H]2CN(C(=O)NCc3cccc(F)c3)CC[C@@H]21.O=C(O)C(F)(F)F`, -10.24%.

On to `Cc1ncsc1C(=O)N1CCc2[nH]nc(-c3ccc4c(c3)OCO4)c2C1`, for which the “Percent Effect” value is -9.39%.

`CCNc1nc(C)c(C(=O)N(C)Cc2nc(-c3ccncc3)no2)s1`: the “Percent Effect” value was -39.74%. For `CCn1c(C)cc(C(=O)N2CCCC(c3nc(C)no3)C2)c1C` (stereo unspecified) the value was 12.03%; for `COCCc1noc(-c2cn(Cc3ccccc3C)nn2)n1`, -12.89%. Consider `COc1ccccc1-c1cc(C(=O)Nc2nc[nH]n2)[nH]n1`, for which the “Percent Effect” value was determined as 103.1%. Take `O=C(CN1CCc2cncnc2C1)NC(c1ccccc1)C1CC1` (stereo unspecified): the “Percent Effect” value is recorded as 5.851%. As to `Cc1ccc(-c2nnc(C(C)NCCn3cc(C)cn3)o2)cc1` (stereo unspecified), the “Percent Effect” value is 8.064%.

As for `Cc1nc(CN2CCc3ncnc(-c4ccncc4)c3CC2)cs1.O=C(O)C(F)(F)F.O=C(O)C(F)(F)F`, the “Percent Effect” value is -2.21%. For `Cc1ccccc1[C@@H]1CN(CCOCCO)C[C@H]1C(=O)O` the value was -28.11%; for `COC(=O)NCCCC(=O)NCC1(c2cccc(Cl)c2)CC1`, -5.013%.

Regarding `Cc1nn(C)cc1S(=O)(=O)N(C)[C@@H]1CCC[C@@H](n2ccnc2)[C@@H]1O`, the “Percent Effect” value came to 94.74%.

Regarding `Cc1cccc(CN2CCC3(CC2)NC(=O)C[C@H]3c2cnn(C)c2)n1.O=C(O)C(F)(F)F`, the “Percent Effect” value worked out at 84.49%. For `Cc1cc(-c2cncnc2)ccc1OCC(N)=O` the value was -32.33%; for `CCC1=NOC(CNCc2cnc(-c3ccccc3C)s2)C1` (stereo unspecified), -1.087%; for `CCCn1nc(C(=O)NCCc2nnc3n2CCC3)ccc1=O`, 5.324%. With `Cc1ccc(C(=O)NCCCS(=O)(=O)c2ccccc2)c(=O)[nH]1`, the “Percent Effect” value is on record as 14.19%. For `Cc1nc(C2CCCN2Cc2ncc(C(C)C)o2)no1` (stereo unspecified) the value was 8.273%; for `Cc1ccc(CN2Cc3nnn(C)c3C(COCC3CC3)C2)s1.O=C(O)C(F)(F)F` (stereo unspecified), 100.2%.

As to `Cc1nn(C)cc1CN(Cc1ccccn1)Cc1ccccc1Cl`, the “Percent Effect” value is 76.4%. Consider `Cc1cccc(CN2CCCC(O)(CNCCN3CCCCC3)C2=O)c1` (stereo unspecified), for which the “Percent Effect” value is listed as -21.92%.

In the case of `CC(C)NC(=O)[C@H]1CCS(=O)(=O)[C@@H]2CN(c3ncccn3)C[C@H]12`, the “Percent Effect” value is -3.711%. For `Cc1c(C(C)NC2CSCCSC2)cnn1-c1ccc(F)cc1F` (stereo unspecified) the value was -0.1798%; for `NC(=O)C1CCN(C(=O)c2ccc(Cn3cc(Br)cn3)cc2)CC1`, -10.39%.

For the molecule `COc1cc(N2CCC3(CCN(Cc4cccnc4)C3=O)C2)ncn1` (stereo unspecified), the “Percent Effect” value worked out at 116%. In the case of `O=C(N[C@@H]1CN(Cc2cccc3[nH]ccc23)C[C@H]1O)c1cscn1` it was 113.8%; in that of `CC1CCN(C)c2ccccc2N1C(=O)c1ccc(=O)n(C)n1` (stereo unspecified), -12.65%; in that of `CN(Cc1ccc(-n2cncn2)cc1)Cc1ncc[nH]1`, -14.86%.

In the case of `Cc1cc(=O)[nH]cc1C(=O)N1Cc2ccccc2N(C)CC1C` (stereo unspecified), the “Percent Effect” value is on record as 102.2%.

With `O=C1CCCN1CCN1CC[C@@]2(O)CCN(c3ncccn3)C[C@H]2C1`, the “Percent Effect” value is -11.72%. In the case of `O=C(NCc1c(F)cccc1F)C1CN(C(=O)c2cnccn2)C1` it was -2.814%. For `Cn1cc(CN2CCCC3(COCCN(Cc4c[nH]nn4)C3)C2)cn1.O=C(O)C(F)(F)F.O=C(O)C(F)(F)F` (stereo unspecified) the value was -3.726%; for `COc1cc(CNC2CCCc3c2cnn3C)cc(OC)c1.Cl` (stereo unspecified), 0.06204%. In the case of `CN1CCN(C(=O)c2ccccc2)CC(Cc2cc(N(C)C)ncn2)C1` (stereo unspecified) it was 80.45%; in that of `CCOC(=O)N1CCC(OC)c2ccccc2N(CC(=O)NC)C(=O)C1` (stereo unspecified), 117.4%; in that of `Cc1ccc(NC(=O)N2CCOC(C)C2)cc1Cl` (stereo unspecified), 8.105%. As for `Cc1nnc(CN2CCC3(CCC(=O)N([C@H]4CC[C@H](O)CC4)C3)CC2)o1`, the “Percent Effect” value is recorded as 5.383%. `CCN(CC)C(=O)CN(C)C(=O)c1cccn1CCc1ccccc1`: the “Percent Effect” value came to 1.592%. For `CCCn1ncc(C2CC(=O)NCc3nc4sc(C)cn4c32)c1C` (stereo unspecified), the “Percent Effect” value is 0.1811%. `Cc1cccc(OCCC(=O)N2CCCN(CC(N)=O)CC2)c1C`: the “Percent Effect” value is recorded as -3.511%. Consider `N#Cc1cc2c(nc1O)CCCCC2`, for which the “Percent Effect” value turned out to be 109.4%. In the case of `Cc1noc2ncnc(N3CCC(O)(Cn4ccnc4)CC3)c12` it was -11.6%. In the case of `COC(=O)NCC(=O)N1CCCn2nc(CN3CC[C@H](F)C3)cc2C1`, the “Percent Effect” value was -5.697%. With `O=C1NCC2(CCN(C(=O)c3ccc4c(c3)CCCO4)CC2)O1`, the “Percent Effect” value was found to be 9.067%.

`CN1CCCc2sc(C(=O)NCc3cccnc3)nc21`: the “Percent Effect” value was -7.154%. On to `CCS(=O)(=O)N1CCc2c(cccc2NCc2ncc[nH]2)C1`, for which the “Percent Effect” value is -10.34%. For `COCCN(Cc1ccco1)Cc1nc(-c2ccc(C)c(F)c2)no1`, the “Percent Effect” value worked out at -0.2442%. For `COc1ccc2c(c1)C1(CCN(Cc3nccs3)CC1)N(C)CC2.O=C(O)C(F)(F)F.O=C(O)C(F)(F)F` the value was 6.008%; for `CC(C)(CNC(=O)Nc1nccs1)N1CCOCC1`, -4.16%; for `Cn1ccc(C(=O)NCc2ccc(CN3CCCCC3)cc2)cc1=O`, 90.87%. On to `COCCN1CCC(c2nc3c([nH]2)CC(C)(C)CNC3=O)CC1`, for which the “Percent Effect” value worked out at -9.725%.

As to `N#Cc1cccc(CNC(=O)NC2CCN(CC(F)F)CC2)c1`, the “Percent Effect” value is listed as -0.5422%.

For `CN(Cc1cn2c(n1)CN(C1CCOCC1)CC2)Cc1ccco1.O=C(O)C(F)(F)F.O=C(O)C(F)(F)F`, the “Percent Effect” value was 4.973%. In the case of `CC(CS(C)(=O)=O)N(C(=O)CCc1ccsc1)C1CC1` (stereo unspecified) it was -7.747%. In the case of `O=C(NCCN1CCCCCC1)c1cccc(Cl)c1Cl` it was -3.616%.

`O=S(=O)(NCC1(O)CCOc2ccccc21)c1cccs1` (stereo unspecified): the “Percent Effect” value is reported as -3.854%.
